# Data published in PubChem BioAssay (NCI).
# The panel holds about 83,000 compounds, 20% with a hit somewhere; the sample as a whole holds those more often.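 For each line, cells grew in 96-well plates with the test compound present at a single concentration for 48 hours.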 Calls of active or inactive are those of the source. How the source made its calls: active means growth percent below 10; inactive means the rest.
# Key:
# Experiment in all cases: NCI-60 one-dose screen, 48 h (100 = growth as untreated, 0 = no growth, -100 = all killed)
# [1] = test system: DU-145 prostate; conditions: 10 µM unless noted
# [2] = test system: K-562 leukemia; conditions: 10 µM unless noted
# [3] = test system: MALME-3M melanoma; conditions: 10 µM unless noted
# [4] = test system: MDA-MB-231 breast; conditions: 10 µM unless noted
# [5] = test system: RXF 393 renal; conditions: 10 µM unless noted
# [6] = test system: SF-268 CNS; conditions: 10 µM unless noted
# [7] = test system: SF-295 CNS; conditions: 10 µM unless noted
# [8] = test system: SF-539 CNS; conditions: 10 µM unless noted
# [9] = test system: UACC-257 melanoma; conditions: 10 µM unless noted
# [10] = test system: M14 melanoma; conditions: 10 µM unless noted
# [11] = test system: HCT-15 colon; conditions: 10 µM unless noted
# [12] = test system: HT29 colon; conditions: 10 µM unless noted
# [13] = test system: SNB-75 CNS; conditions: 10 µM unless noted
# [14] = test system: SNB-19 CNS; conditions: 10 µM unless noted
# [15] = test system: U251 CNS; conditions: 10 µM unless noted
# [16] = test system: PC-3 prostate; conditions: 10 µM unless noted
# [17] = test system: SK-MEL-5 melanoma; conditions: 10 µM unless noted
# [18] = test system: UACC-62 melanoma; conditions: 10 µM unless noted
# [19] = test system: LOX IMVI melanoma; conditions: 10 µM
# [20] = test system: SK-MEL-28 melanoma; conditions: 10 µM unless noted
SMILES,growth [1],growth [2],growth [3],growth [4],growth [5],growth [6],growth [7],growth [8],growth [9],growth [10],growth [11],growth [12],growth [13],growth [14],growth [15],growth [16],growth [17],growth [18],growth [19],growth [20]
FC(F)(F)c1cc(NC2=NCCN=C(Nc3cc(C(F)(F)F)cc(C(F)(F)F)c3)SS2)cc(C(F)(F)F)c1,66.6% (inactive),28.8% (inactive),37% (inactive),73.2% (inactive),77.6% (inactive),74.2% (inactive),52.6% (inactive),81.3% (inactive),64.4% (inactive),82.1% (inactive),37.8% (inactive),49% (inactive),71.5% (inactive),56.5% (inactive),23.3% (inactive),17.1% (inactive),50.2% (inactive),35.6% (inactive),50.5% (inactive),74.7% (inactive)
Cc1cc2c(C(C)C)c(O)c(O)c(C=Nc3ccccc3[N+](=O)[O-])c2c(O)c1-c1c(C)cc2c(C(C)C)c(O)c(O)c(C=Nc3ccccc3[N+](=O)[O-])c2c1O,94.6% (inactive),34.9% (inactive),93.5% (inactive),74.4% (inactive),83.2% (inactive),73.5% (inactive),82% (inactive),97.2% (inactive),92.6% (inactive),88% (inactive),80.2% (inactive),93% (inactive),78% (inactive),43.9% (inactive),54.2% (inactive),65.1% (inactive),96.2% (inactive),96.5% (inactive),81.3% (inactive),98.3% (inactive)
O=C1Nc2ccccc2/C1=C\c1ccccc1O,88.6% (inactive),73.1% (inactive),78% (inactive),83.6% (inactive),106% (inactive),89.7% (inactive),96.6% (inactive),88.7% (inactive),94% (inactive),85.6% (inactive),93.3% (inactive),116% (inactive),64.9% (inactive),101% (inactive),93.5% (inactive),96.8% (inactive),92.6% (inactive),80.5% (inactive),84.8% (inactive),97% (inactive)
ClCC(Cl)C1CCC(Cl)C(Cl)C1 (stereo not given),102% (inactive),105% (inactive),99.5% (inactive),113% (inactive),125% (inactive),98.1% (inactive),95.9% (inactive),96.6% (inactive),101% (inactive),101% (inactive),99% (inactive),103% (inactive),89.6% (inactive),99.8% (inactive),99.6% (inactive),102% (inactive),105% (inactive),103% (inactive),95.9% (inactive),103% (inactive)
CC12CCC3c4ccc(O)cc4CCC3C1CCC2=O (stereo not given),112% (inactive),93.9% (inactive),113% (inactive),83.5% (inactive),103% (inactive),99% (inactive),112% (inactive),96.6% (inactive),93.8% (inactive),102% (inactive),101% (inactive),96.4% (inactive),93.4% (inactive),98.2% (inactive),101% (inactive),85.3% (inactive),101% (inactive),94.6% (inactive),103% (inactive),106% (inactive)
CCOC(=O)c1ccc(NC(=O)Nc2nccs2)cc1,-26.3% (active),-3.89% (active),39.4% (inactive),8.88% (active),-21.2% (active),0.081% (active),9.16% (active),-50.1% (active),45.5% (inactive),4.57% (active),4.65% (active),-25.6% (active),61.5% (inactive),11.6% (inactive),12.5% (inactive),22.8% (inactive),-67.3% (active),31.8% (inactive),11.9% (inactive),40.9% (inactive)
CC(c1ccccc1)N(C)C (stereo not given),119% (inactive),28% (inactive),141% (inactive),99.1% (inactive),124% (inactive),108% (inactive),131% (inactive),103% (inactive),116% (inactive),92.1% (inactive),109% (inactive),88.2% (inactive),59.5% (inactive),100% (inactive),102% (inactive),88.6% (inactive),99.6% (inactive),94.5% (inactive),113% (inactive),157% (inactive)
Cc1cc(C(=O)NN)c(C#N)c(=O)[nH]1,106% (inactive),116% (inactive),103% (inactive),106% (inactive),99.5% (inactive),116% (inactive),127% (inactive),87.7% (inactive),95.4% (inactive),100% (inactive),105% (inactive),124% (inactive),84.6% (inactive),95.3% (inactive),104% (inactive),91.1% (inactive),95.7% (inactive),89.8% (inactive),97.7% (inactive),91.8% (inactive)
Cc1ccc(O)c(N)c1,122% (inactive),113% (inactive),103% (inactive),92.8% (inactive),117% (inactive),112% (inactive),131% (inactive),103% (inactive),111% (inactive),108% (inactive),106% (inactive),112% (inactive),87.7% (inactive),101% (inactive),103% (inactive),94.7% (inactive),103% (inactive),81.5% (inactive),105% (inactive),122% (inactive)
COc1cccc2c1Cc1ccccc1-2,106% (inactive),94.4% (inactive),117% (inactive),93.6% (inactive),97.9% (inactive),99.8% (inactive),103% (inactive),107% (inactive),102% (inactive),102% (inactive),114% (inactive),100% (inactive),110% (inactive),94.4% (inactive),103% (inactive),91.1% (inactive),100% (inactive),99.3% (inactive),80.3% (inactive),115% (inactive)
COc1cc(N)c2ncccc2c1Cl,119% (inactive),102% (inactive),113% (inactive),96.2% (inactive),96.5% (inactive),106% (inactive),101% (inactive),87.3% (inactive),109% (inactive),103% (inactive),90.5% (inactive),91.1% (inactive),99.8% (inactive),98.8% (inactive),101% (inactive),93.3% (inactive),96.4% (inactive),86.7% (inactive),104% (inactive),121% (inactive)
O=C(OC1CCCC1)c1ccccc1Cl,109% (inactive),106% (inactive),102% (inactive),97.3% (inactive),112% (inactive),104% (inactive),100% (inactive),98.6% (inactive),109% (inactive),101% (inactive),111% (inactive),105% (inactive),90.3% (inactive),105% (inactive),101% (inactive),95.7% (inactive),108% (inactive),99.2% (inactive),97% (inactive),107% (inactive)
C#CCSc1nnnn1-c1ccccc1,79.1% (inactive),86% (inactive),104% (inactive),96% (inactive),67.3% (inactive),82.5% (inactive),81.1% (inactive),80.2% (inactive),94.4% (inactive),104% (inactive),54.1% (inactive),96% (inactive),73.2% (inactive),97.5% (inactive),36.7% (inactive),89.4% (inactive),91.1% (inactive),101% (inactive),95.1% (inactive),100% (inactive)
CCOc1ccccc1NC(=O)CCl,105% (inactive),86.8% (inactive),92.2% (inactive),83.8% (inactive),93.9% (inactive),91.7% (inactive),87.4% (inactive),114% (inactive),102% (inactive),79.1% (inactive),85.9% (inactive),89.3% (inactive),88.3% (inactive),101% (inactive),29% (inactive),83.5% (inactive),71.2% (inactive),83.7% (inactive),85.3% (inactive),87% (inactive)
Cc1onc(-c2ccccc2Cl)c1C(=O)Cl,121% (inactive),101% (inactive),109% (inactive),101% (inactive),115% (inactive),117% (inactive),91.7% (inactive),113% (inactive),103% (inactive),108% (inactive),98.2% (inactive),106% (inactive),78.1% (inactive),99.2% (inactive),96.8% (inactive),90.7% (inactive),106% (inactive),99% (inactive),95.1% (inactive),92.6% (inactive)
N#Cc1ccc2nc[nH]c2c1,101% (inactive),106% (inactive),102% (inactive),120% (inactive),109% (inactive),104% (inactive),107% (inactive),113% (inactive),97.9% (inactive),107% (inactive),106% (inactive),112% (inactive),95.5% (inactive),111% (inactive),101% (inactive),105% (inactive),102% (inactive),105% (inactive),101% (inactive),108% (inactive)
